# Source: publication doi:10.1101/2025.08.08.669391
# Molecular target: Splicing factor 3B subunit 1 (UniProt O75533)
# Assay: cross-link between two proteins; cross-linking mass spectrometry
# Sequence of UniProt O75533 (O75533 whole entry): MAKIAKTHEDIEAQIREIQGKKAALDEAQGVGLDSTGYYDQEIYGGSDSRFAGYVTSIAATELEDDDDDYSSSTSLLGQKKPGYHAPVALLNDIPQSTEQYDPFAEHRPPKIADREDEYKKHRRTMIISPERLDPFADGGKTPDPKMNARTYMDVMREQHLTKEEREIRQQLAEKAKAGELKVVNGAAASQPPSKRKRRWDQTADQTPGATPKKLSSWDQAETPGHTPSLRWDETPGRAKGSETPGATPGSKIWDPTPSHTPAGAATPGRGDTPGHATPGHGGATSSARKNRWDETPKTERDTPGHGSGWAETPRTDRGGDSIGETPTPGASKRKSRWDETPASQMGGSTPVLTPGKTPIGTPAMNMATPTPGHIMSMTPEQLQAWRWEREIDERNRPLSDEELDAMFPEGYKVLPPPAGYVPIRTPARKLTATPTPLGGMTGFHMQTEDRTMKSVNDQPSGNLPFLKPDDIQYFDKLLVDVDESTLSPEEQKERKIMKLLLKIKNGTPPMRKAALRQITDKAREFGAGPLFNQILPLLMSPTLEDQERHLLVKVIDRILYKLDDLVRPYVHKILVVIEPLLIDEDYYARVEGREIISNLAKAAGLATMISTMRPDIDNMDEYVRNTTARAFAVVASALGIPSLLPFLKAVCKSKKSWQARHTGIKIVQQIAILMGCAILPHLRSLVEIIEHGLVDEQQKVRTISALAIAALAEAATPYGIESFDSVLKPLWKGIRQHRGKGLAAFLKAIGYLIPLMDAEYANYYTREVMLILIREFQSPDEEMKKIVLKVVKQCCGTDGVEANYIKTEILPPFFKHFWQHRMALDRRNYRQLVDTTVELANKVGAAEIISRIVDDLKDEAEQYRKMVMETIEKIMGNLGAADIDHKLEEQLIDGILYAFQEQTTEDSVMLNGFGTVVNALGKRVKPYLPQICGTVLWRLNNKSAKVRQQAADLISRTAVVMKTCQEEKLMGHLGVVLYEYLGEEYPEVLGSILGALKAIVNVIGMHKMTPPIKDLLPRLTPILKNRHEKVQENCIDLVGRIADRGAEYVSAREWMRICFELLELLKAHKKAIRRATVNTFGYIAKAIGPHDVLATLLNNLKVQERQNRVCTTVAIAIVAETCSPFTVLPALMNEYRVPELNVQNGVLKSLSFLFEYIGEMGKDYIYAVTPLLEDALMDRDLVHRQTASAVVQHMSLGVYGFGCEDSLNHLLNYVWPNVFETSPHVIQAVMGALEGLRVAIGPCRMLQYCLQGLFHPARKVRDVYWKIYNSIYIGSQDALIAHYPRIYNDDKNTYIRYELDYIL
substance,measurement,value
"17S U2 SnRNP complex component HTATSF1, O43719",listed as a hit,yes
